Assay outcomes (PubChem BioAssay)
In the library only some 1.3% were active in any assay of this set; here they are far more common.
BRCA1 expr act: qHTS Assay to Identify Small Molecule Activators of BRCA1 Expression; MCF7-BRCA1-FFLuc reporter, luminescence, 48 h; response scale: scaled: vehicle 0%, 10 µM genistein 100%; Potency, µM (doses to about 46.1 µM), for inactives: at the highest dose activation, actives largely listed as activators; actives 1.1% (n = 380,000); AID 624202, 2012; further: potency means the concentration at half of the fitted maximal effect; nearly all actives have a fitted effect of over 80% in size
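MCF7 cells carrying a BRCA1-firefly luciferase reporter (2000 cells/well, phenol-red free MEM) were attached for 2 h at 37 °C, then given compounds for 48 h. Luminescence was read 15 min after luciferase reagent; activity normalized to genistein (10 microM) and DMSO.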
IL-2 act: qHTS of IL-2 Activators. IL-2 activation reporter assay, cell-based qHTS; stimulated with anti-CD3/CD4/CD28 beads; in transgenic mouse T cells. actives 0.065% (n = 360,000). activation, % (series mostly up to about 46 µM); in the data active means activation above about 50%; inconclusive means mostly about 30% to 49%; further: 0% is about no effect
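EGFP and DsRed fluorescence is measured by plate cytometry in unstimulated transgenic mouse T cells exposed to compound for 60 minutes, then stimulated 18 hours at 37 degrees C with anti-CD3/anti-CD4 beads plus anti-CD28.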
PTHR1 agonist: qHTS for PTHR1 Agonists: Primary Screen; Parathyroid hormone/parathyroid hormone-related peptide receptor (Homo sapiens), Q03431; HEK293 GP2 PTHR1 cells, GloSensor cAMP luminescence, 1 h; Potency, µM (highest dose often 115 µM), for the others: at the top dose activation, most hits filed as activators; actives 0.075% (n = 410,000); AID 743266, 2014; further: potency means the concentration at half of the fitted maximal effect; nearly all actives have a fitted effect of over 55% in size
Target sequence (Q03431 whole entry, looked up): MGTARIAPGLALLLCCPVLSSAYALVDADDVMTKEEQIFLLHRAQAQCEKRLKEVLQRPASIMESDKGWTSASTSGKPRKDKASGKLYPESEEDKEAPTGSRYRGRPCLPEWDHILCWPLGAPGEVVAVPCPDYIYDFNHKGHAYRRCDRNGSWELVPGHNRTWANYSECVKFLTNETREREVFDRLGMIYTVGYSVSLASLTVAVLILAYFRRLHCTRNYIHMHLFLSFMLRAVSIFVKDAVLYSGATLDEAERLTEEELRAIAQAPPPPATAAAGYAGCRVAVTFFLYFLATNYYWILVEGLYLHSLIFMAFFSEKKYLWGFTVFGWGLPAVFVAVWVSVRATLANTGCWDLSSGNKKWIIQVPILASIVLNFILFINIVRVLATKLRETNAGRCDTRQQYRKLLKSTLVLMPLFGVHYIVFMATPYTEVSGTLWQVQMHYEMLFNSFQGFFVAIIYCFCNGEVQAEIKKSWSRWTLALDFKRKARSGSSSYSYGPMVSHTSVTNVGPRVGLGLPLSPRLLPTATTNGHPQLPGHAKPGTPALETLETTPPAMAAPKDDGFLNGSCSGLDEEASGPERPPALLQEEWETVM
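HEK-293-derived GP2 cells expressing PTHR1 and a GloSensor cAMP reporter, 3,000/well, plated overnight, given luciferin plus IBMX (each 0.5 mM as added) for 1 h at 37 °C, then compound for 1 h at 37 °C. Luminescence was read after 15 min at room temperature.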
BCR signal inh: qHTS Assay to Find Inhibitors of Chronic Active B-Cell Receptor Signaling; actives 0.05% (n = 340,000); Potency, µM (highest dose often 46.1 µM), inactives show top-dose activity change, negative = inhibition, actives largely listed as inhibitors; ABC-DLBCL IkBa-CBG/CBR reporter, luminescence ratio, 4 h; AID 493014, 2011; active means well fitted inhibition curve with a large enough effect in the signal ratio, with a control signal flat, not every such curve was filed as active; inconclusive means small, poorly fitted or top-dose-only effect, or effect the other way, or a change in a side signal; the % refers to the signal ratio;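 further: potency means the concentration at half of the fitted maximal effect; plate controls were basal doxycycline-induced cells for no effect and cells given 10 µM MG132 for full effect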
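Concentration-response series (up to 46 uM) were applied to TMD8 dual-reporter cells for 4 h at 37C with doxycycline. Green/red ratio, after filter-overlap correction, defined %Activity; red signal alone was normalised to basal cells and zero luminescence.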
TCR activator: Activators of T cell receptors: qHTS campaign; Potency, µM (doses to about 9.22 µM), inactives show top-dose activation of IL-2 secretion, most hits filed as activators; primary human leukocytes, anti-CD3, IL-2 HTRF, 48 h; 330,000 tested, under 10 active; further: % of control where 0% means no effect
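Primary human leukocytes receive a-CD3 beads and test compound and are incubated 48 hr. Secreted IL-2 is then assayed by HTRF, measuring 665nm acceptor emission after 320nm excitation of the europium donor.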
Mito fusion yeast: qHTS Assay for Small Molecule Inhibitors of Mitochondrial Division or Activators of Mitochondrial Fusion | S. cerevisiae fusion-defective mutant growth rescue, CellTiterGlo 48 h | Potency, µM (top dose mostly 46.1 µM), for inactives: top-dose growth rescue (activation), actives largely listed as activators | actives 0.23% (n = 320,000); further: potency means the concentration at half of the fitted maximal effect; % of control where 0% means no effect; nearly all actives have a fitted effect of over 45% in size
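Luminescent cell viability in 1536-well qHTS format served as the measure of rescued growth in ts fusion-mutant S. cerevisiae cultured on non-fermentable YPEG for 48 hours at 37C.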
* = called active by the depositor; [ ] = dose if it differs, or a comment. Unless noted, the call rests on the fitted dose curve; in most records, active means well fitted curve in the direction sought with a large enough effect; inconclusive means small, poorly fitted or top-dose-only effect, or another doubt; inactive means no such curve, though single readings can be large; an effect the other way counts as inactive or inconclusive.

CCCOc1ccc(C(=O)Nc2ccc3c(c2)OCO3)cc1 was read as BRCA1 expr act 3.2µM*, IL-2 act -1, PTHR1 agonist -26%, BCR signal inh inconclusive, TCR activator 3% and Mito fusion yeast -1%.
`COc1cccc(/C(C)=N/NC(=O)c2ccc(N(C)C)cc2)c1` gave BRCA1 expr act 4.5µM*, IL-2 act -2, PTHR1 agonist inactive, BCR signal inh inconclusive, TCR activator 15% and Mito fusion yeast 0%.
Screening COc1cc(OC)cc(C(=O)Nc2ccc3c(c2)OCCO3)c1 returned BRCA1 expr act 13µM*, IL-2 act 0, PTHR1 agonist -23%, BCR signal inh inconclusive, TCR activator -2% and Mito fusion yeast -7%.
`O=C(Nc1nc2c(s1)CCCC2)c1cccs1` gave BRCA1 expr act inconclusive, IL-2 act 2, PTHR1 agonist -39%, BCR signal inh inconclusive, TCR activator 2% and Mito fusion yeast 0%.
`c1ccc(CN2CCN(c3nc4ccccc4s3)CC2)cc1` gave BRCA1 expr act inconclusive, IL-2 act 0, PTHR1 agonist -18%, BCR signal inh inconclusive, TCR activator -3% and Mito fusion yeast 7%.
Cc1ccsc1C(=O)Nc1ccc(C(=O)O)cc1 was read as BRCA1 expr act -7%, IL-2 act -1, PTHR1 agonist -5%[57.5 µM], BCR signal inh inconclusive, TCR activator 4% and Mito fusion yeast -5%.
`O=c1cc(-c2ccsc2)oc2ccc(-c3ccc4cc[nH]c4c3)cc12` gave BRCA1 expr act 5.6µM*, IL-2 act -1, PTHR1 agonist -19%, BCR signal inh inconclusive and TCR activator 1%.
Screening Cc1ccc(NC(=O)Cc2cccs2)cc1Cl returned BRCA1 expr act 11µM*, IL-2 act 0, PTHR1 agonist -9%, BCR signal inh inconclusive and Mito fusion yeast 4%.
Screening S=C(N/N=C/c1ccc(Br)cc1)N1CCCCC1 returned BRCA1 expr act 8.9µM*, IL-2 act -4, PTHR1 agonist -23%, BCR signal inh inconclusive, TCR activator 6% and Mito fusion yeast -12%.
COc1ccc(C2=NOC(CN3C(=O)c4ccccc4S3(=O)=O)C2)cc1 (stereo not drawn) was read as BRCA1 expr act 2.8µM*, IL-2 act 0, PTHR1 agonist -14%[57.5 µM], BCR signal inh -22%, TCR activator -3% and Mito fusion yeast 7%.
Cn1ccsc1=NC(=O)c1cccc(OC(F)F)c1 was read as BRCA1 expr act 8.9µM*, IL-2 act 1, PTHR1 agonist -18%, BCR signal inh inconclusive, TCR activator 4% and Mito fusion yeast 13%.
For O=C(Nc1nccs1)c1ccccn1 the results were BRCA1 expr act inconclusive, IL-2 act 1, PTHR1 agonist -19%, BCR signal inh 9%, TCR activator -1% and Mito fusion yeast -1%.
CCOc1ccc(NC(=O)CSc2oc(-c3ccccc3)nc2S(=O)(=O)c2ccc(Cl)cc2)cc1 was read as PTHR1 agonist inactive.
`CSc1ccccc1OCc1cc(C(=O)N2CCC[C@H]2C(N)=O)no1` gave BRCA1 expr act -2%, IL-2 act 0, PTHR1 agonist inactive, BCR signal inh -18%, TCR activator 2% and Mito fusion yeast -2%.
`N#Cc1ccccc1OCC(=O)N1CCN(C(=O)c2ccco2)CC1` gave BRCA1 expr act 4%, IL-2 act -2, PTHR1 agonist inactive, BCR signal inh inconclusive, TCR activator -2% and Mito fusion yeast 1%.
Cc1cc(/C=C/c2ccnc3ccccc23)ccc1N was read as BRCA1 expr act 0%.
For COc1cc(NC(=O)C(C)C)ccc1NC(=O)c1cc2ccccc2o1 the results were BRCA1 expr act 8.9µM*, IL-2 act 0, PTHR1 agonist -19%, BCR signal inh inconclusive, TCR activator 4% and Mito fusion yeast 9%.
Cc1cc(/C=C(\C#N)C(=O)Nc2ccccc2)c(C)n1-c1ccc(F)cc1 was read as BRCA1 expr act 15% and PTHR1 agonist 20%.
For O=C(/C=C/Nc1ccccc1)c1ccc(Oc2ncccn2)cc1 the results were BRCA1 expr act 3.5µM*, IL-2 act 3, PTHR1 agonist -5%[57.5 µM], BCR signal inh -1%, TCR activator -3% and Mito fusion yeast -1%.
`O=C(c1ccc(Br)cc1)c1coc2ccc(O)cc12` gave BRCA1 expr act 11µM*, IL-2 act -2, PTHR1 agonist -14% and TCR activator 3%.
Screening Cc1ccc(Cl)cc1-c1cc(C(=O)N2CCN(c3ccncc3)CC2)[nH]n1 returned BRCA1 expr act 16%, IL-2 act 0 and PTHR1 agonist inactive.
CC(CSC(=O)c1ccccc1)C(=O)N1c2ccccc2CC1C(=O)O (stereo not drawn) was read as BRCA1 expr act -18%, IL-2 act 2 and PTHR1 agonist -3%.
`Nc1ccccc1Nc1cc(-c2ccccc2)nn1-c1cccc(Cl)c1` gave BRCA1 expr act -55%, IL-2 act -6, PTHR1 agonist -4%, BCR signal inh 7%, TCR activator -3%[46.1 µM] and Mito fusion yeast inconclusive.
Screening Cc1cc(C)cc(NC(=O)CSc2nnc(CNC(=O)c3c(F)cccc3Cl)o2)c1 returned PTHR1 agonist inactive.
For O=C(Nc1nnc(C2CCCC2)s1)C1CCC1 the results were BRCA1 expr act 11µM*, IL-2 act -1, PTHR1 agonist inactive, BCR signal inh -1%, TCR activator 1% and Mito fusion yeast 1%.
`CC(C(=O)c1ccccc1)[n+]1ccc(Cl)c2ccc(Cl)cc21` (stereo not drawn) gave BRCA1 expr act -1%.
CN(C)c1ccc(/C=C/c2ccnc3c(Cl)ccc(Cl)c23)cc1 was read as BRCA1 expr act 4%.
Cc1ccccc1CNC(=O)Cc1cccs1 was read as BRCA1 expr act 13µM*, IL-2 act -2, PTHR1 agonist 0%, BCR signal inh 0%, TCR activator -6% and Mito fusion yeast -1%.
